# Measured values: PubChem BioAssay (EPA / NIEHS)
# Records with an inconclusive call do not appear. The source made the active and inactive calls. The calls were made as follows: active = hit-call score of the fitted dose curve at least 0.9, where 1 is the maximum; inconclusive = response in the unintended direction; inactive = score below 0.9.
# Read-out: xenobiotic metabolism (CYP1A1), CYP1A1 (gene 1543)
# Assay: CLD_CYP1A1_24hr: CellzDirect (CLD) Gene Expression Assay for xenobiotic metabolism (CYP1A1) at 24 hours (AID 2283673)
# Procedure: CLD_24hr is a cell-based, multiplexed-readout assay that uses hepatocyte, a human liver primary cell, with measurements taken at 24 hours after chemical dosing in a 96-well plate.CLD_CYP1A1_24hr is one of 16 assay component(s) measured or calculated from the CLD_24hr assay. It is designed to make measurements of mRNA induction, a form of inducible reporter, as detected with chemiluminescence signals by Quantitative Nuclease Protection Assay (qNPA) technology.Data from the assay component CLD_CYP1A1_24hr was analyzed at the endpoint, CLD_CYP1A1_24hr, in the positive analysis fitting direction relative to DMSO as the negative control and baseline of activity. Using a type of inducible reporter, gain-of-signal activity can be used to understand changes in the reporter gene as they relate to the gene CYP1A1. Furthermore, this assay endpoint can be referred to as a primary readout. To generalize the intended target to other relatable targets, this assay endpoint is annotated to the cyp intended target family, where subfamily is xenobiotic metabolism.
# Human hepatocyte cultures were treated daily for two consecutive days with fresh dosing solutions containing appropriate concentrations of the 320 ToxCast chemicals (chemical identities were blinded to CellzDirect and other ToxCast collaborators), vehicle control (0.2% DMSO), and positive control inducers as summarized in Table 1. Due to the large number of treatment groups and chemicals examined, the ToxCast chemicals were divided into two groups (spanning two independent cultures of hepatocytes from separate donor preparations (Hu778: ToxCast plates 1 and 2; Hu776: ToxCast plates 3 and 4). Each preparation of human hepatocyte cultures was treated with respective vehicle control, medium only control, set of six positive controls/reference chemicals for the five hepatic receptor pathways, and a subset of eight of the ToxCast chemicals (indoxacarb, pyrithiobac-sodium, norflurazon, cyhalofop-butyl, methomyl, thiram, acetochlor, and propiconazole). These replicate data, coupled with internal replicates designed within the blinded ToxCast chemical library, provided additional data to evaluate interindividual differences between hepatocyte preparations and their potential impact on chemical profiles.Cell morphology and integrity were evaluated using phase-contrast microscopy as an indicator of hepatocyte cell health (Tyson & Green, 1987). Cultures for each treatment group (i.e., media, vehicle [0.2% DMSO], positive control inducers [multiple concentrations], and the ToxCast chemicals [multiple concentrations]) were observed and cell morphology was assessed relative to vehicle control cultures at each harvest time point (0, 6, 24, or 48 h). […] Images were evaluated at the conclusion of the study to assess changes in cell integrity and account for the effects of chemical exposure on uncharacteristic changes in concentration-dependent gene expression profiles. The results from these determinations of apparent cytotoxicity were annotated (yes/no) alongside the corresponding qNPA data for reference.At the conclusion of each treatment period, hepatocyte cultures (96-well) were washed with 1 volume of HBSS, lysed by addition of 25 ul ArrayPlate lysis buffer (HTG, Tucson, AZ), and 70 ul/well of Denaturation Oil, denatured by incubation at 95C for 10 min, and frozen at approximately -70C until analysis by nuclease protection assay (qNPA) (Roberts et al., 2007). For qNPA analysis, cell lysates were thawed at 50C for approximately 30 min, qNPA probes were added, and samples were incubated at 95C for 10 min to begin the detection process by denaturing the target RNA, dissociating the duplexes and secondary structure hybridization. At the conclusion of the hybridization period, S1 nuclease reagent was added to each sample to digest all nonprotected nucleotides at 50C for 60-90 min. […]
Compound,outcome,AC50
COc1cc(OC)nc(NC(=O)NS(=O)(=O)c2ncccc2OCC(F)(F)F)n1,inactive,
CCCCC(O)(Cn1cncn1)c1ccc(Cl)cc1Cl (stereo not given),,4.35 µM (active)
CCOc1nc(F)cc2nc(S(=O)(=O)Nc3c(Cl)cccc3Cl)nn12,,20 µM (active)
Cc1nc(N(C)C)nc(OC(=O)N(C)C)c1C,,2.75 µM (active)
COC(=O)c1c(C(F)F)nc(C(F)(F)F)c(C2=NCCS2)c1CC(C)C,,36.1 µM (active)
CCCCOCN(C(=O)CCl)c1c(CC)cccc1CC,,6.4 µM (active)
Cc1c(COC(=O)[C@@H]2[C@H](/C=C(\Cl)C(F)(F)F)C2(C)C)cccc1-c1ccccc1,,31.6 µM (active)
CC(C)Nc1nc(Cl)nc(NC(C)C)n1,,11.4 µM (active)
CC1(C)CON(Cc2ccccc2Cl)C1=O,inactive,
OC(c1ccc(Cl)cc1)(c1ccc(Cl)cc1)C(Cl)(Cl)Cl,,20 µM (active)
O=C(O)c1c(Cl)ccc2cc(Cl)cnc12,inactive,
Clc1nc(Cl)nc(Nc2ccccc2Cl)n1,inactive,
COCC(=O)N(c1c(C)cccc1C)C(C)C(=O)OC (stereo not given),inactive,
CCNP(=S)(OC)O/C(C)=C/C(=O)OC(C)C (stereo not given),,3.93 µM (active)
O=c1n(Cl)c(=O)n(Cl)c(=O)n1Cl,,3.97 µM (active)
CC(C)NC(=O)N1CC(=O)N(c2cc(Cl)cc(Cl)c2)C1=O,,20 µM (active)
COC(=O)NC(=S)Nc1ccccc1NC(=S)NC(=O)OC,,15.1 µM (active)
COP(=S)(OC)Oc1ccc([N+](=O)[O-])c(C)c1,,3.97 µM (active)
Cc1cc(C)nc(Nc2ccccc2)n1,,7.59 µM (active)
CCOP(=S)(OCC)Oc1nc(Cl)n(C(C)C)n1,,2.18 µM (active)

Compound,outcome,AC50
Clc1cccc(C(Cl)(Cl)Cl)n1,,3.97 µM (active)
CCOc1cc(C(C)(C)C)ccc1C1COC(c2c(F)cccc2F)=N1 (stereo not given),,20 µM (active)
Cc1ccc(N=CN(C)C=Nc2ccc(C)cc2C)c(C)c1,,1.9 µM (active)
CCCC(=NOCC)C1=C(O)CC(CC(C)SCC)CC1=O (stereo not given),inactive,
CS(=O)(=O)c1ccc(C(=O)C2C(=O)CCCC2=O)c([N+](=O)[O-])c1,inactive,
COC(=O)N(C(=O)N1CO[C@@]2(C(=O)OC)Cc3cc(Cl)ccc3C2=N1)c1ccc(OC(F)(F)F)cc1,,1.86 µM (active)
CN=C=S,inactive,
Nc1cnn(-c2ccccc2)c(=O)c1Cl,inactive,
Nc1c(Cl)c(Cl)nc(C(=O)O)c1Cl,inactive,
COC(=O)NS(=O)(=O)c1ccc(N)cc1,,0.00106 µM (active)
CC(C)=CC1C(C(=O)OCc2coc(Cc3ccccc3)c2)C1(C)C (stereo not given),inactive,
COc1cc(Cl)c(OC)cc1Cl,inactive,
CC(C)Oc1cccc(NC(=O)c2ccccc2C(F)(F)F)c1,,20 µM (active)
CCOc1nc(C(Cl)(Cl)Cl)ns1,inactive,
COc1ccc(-c2ccccc2)cc1NNC(=O)OC(C)C,,14.1 µM (active)
CC1(C)C(C(=O)OC(C#N)c2cccc(Oc3ccccc3)c2)C1(C)C (stereo not given),inactive,
N#Cc1c[nH]cc1-c1cccc2c1OC(F)(F)O2,,3.64 µM (active)
CCSC(=O)N1CCCCCC1,inactive,
CCCN(CC)CC1COC2(CCC(C(C)(C)C)CC2)O1 (stereo not given),,0.376 µM (active)
COP(=O)(OC)O/C(C)=C/C(=O)N(C)C,inactive,
